The panel holds about 79,000 compounds, 15% with a hit somewhere; the sample as a whole holds those more often. Rule as the data show it: active = growth inhibition above about 70%; inactive = the rest.
Tests used:
[1] = NCI Yeast Anticancer Drug Screen. Data for the rad50 strain (AID 155);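 also: 0% = growth of vehicle-only cultures of the same strain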; conditions: S. cerevisiae rad50 strain growth inhibition; at 50.0 µM; active compounds read high
Procedure, shortened: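 DNA repair mutant yeast, compound exposure, growth read-out; inhibition is taken relative to vehicle.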

[2] = NCI Yeast Anticancer Drug Screen. Data for the mec2-1 strain (AID 157); conditions: S. cerevisiae mec2-1 strain, at 50.0 µM, active compounds read high
Procedure, shortened: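 Yeast mec2-1 mutant treated with compound. Readout: growth inhibition vs vehicle controls.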

[3] = NCI Yeast Anticancer Drug Screen. Data for the sgs1 mgt1 strain (AID 161);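 also: 0% = growth of cultures given vehicle only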; conditions: S. cerevisiae sgs1 mgt1 strain, at 50.0 µM, active compounds read high
Procedure, shortened: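 Genetically altered yeast, compound exposure, growth inhibition relative to vehicle.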

[4] = NCI Yeast Anticancer Drug Screen. Data for the cln2 rad14 strain (AID 165);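 also: 0% = growth equal to vehicle treated cultures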; conditions: S. cerevisiae cln2 rad14 strain, at 50.0 µM, active compounds read high
Procedure, shortened: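 cln2 rad14 yeast strain; compound exposure; growth inhibition read vs vehicle controls.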

[5] = NCI Yeast Anticancer Drug Screen. Data for the bub3 strain (AID 167); conditions: S. cerevisiae bub3 mutant strain, at 50.0 µM, active compounds read high
Procedure, shortened: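 In this screen, a yeast mutant lacking normal mitotic checkpoint function is challenged with compound. Relative growth versus vehicle gives the inhibition value.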

[6] = NCI Yeast Anticancer Drug Screen. Data for the mlh1 rad18 strain (AID 175); conditions: S. cerevisiae mlh1 rad18 strain growth inhibition; at 50.0 µM; active compounds read high
Procedure, shortened: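 Yeast w/ defined DNA-repair lesions; compound exposure; growth vs vehicle controls → % inhibition.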

Measured: growth inhibition

N#Cc1cc2c(n(C3OC(CO)C(O)C(O)C3O)c1=S)CCCCCC2 (stereo unspecified)
inactive: [1] 31% | [2] 19.5% | [3] 17.8% | [4] 10.4% | [5] -3.55% | [6] 37.1%

COC(=N)C(C)C
inactive: [1] 26.4% | [2] 14.9% | [3] 4.9% | [4] 13.1% | [5] -6.2% | [6] 22.6%

O=C(CCl)N1CCC(CC2(c3cc4ccccc4[nH]3)OCCO2)CC1
inactive: [1] -0.95% | [2] 15.2% | [3] 29.9% | [4] -5.05% | [5] 10.1% | [6] 1.15%

CCOC(=O)C(NC(=O)OCc1ccccc1)C(=O)O (stereo unspecified)
inactive: [1] -22.9% | [2] -27.4% | [3] -14.3% | [4] 7.7% | [5] 5.35% | [6] -14.7%

O=C(Nc1cc(C(F)(F)F)ccc1Cl)c1ccccc1F
inactive: [1] 17.1% | [2] 29.1% | [3] -6.95% | [4] -9.15% | [5] 34.9% | [6] 18.6%

C=C(CCl)CCl
inactive: [1] 42.4% | [2] 12.2% | [3] 39.1% | [4] 12.5% | [5] 46.3% | [6] 36.5%

NC(CC(=O)Nc1ccc(Cl)cc1)=Nc1ccccc1
inactive: [1] -28.6% | [2] -12.9% | [3] -11.2% | [4] -10.3% | [5] -14.4% | [6] -18.9%

Cc1cc(C(C)(C)C)ccc1S(=O)(=O)/C=C/c1ccccc1
inactive: [1] -18.6% | [2] -23.1% | [3] -6.1% | [4] 0.45% | [5] -1.7% | [6] -26.1%

O=C1C=C(Nc2cc(Cl)ccc2Cl)c2ccccc2C1=O
inactive: [1] 9.75% | [2] 4.25% | [3] -8.8% | [4] 6.8% | [5] 15.2% | [6] 32.5%

CC(=O)OCC(C)(C)C(OC(C)=O)C(C)C (stereo unspecified)
inactive: [1] 16.1% | [2] 0.75% | [3] 13.8% | [4] -46.8% | [5] -0.5% | [6] 11.2%

O=C(O)c1ccccc1SC1OC(=O)c2ccccc21 (stereo unspecified)
inactive: [1] -0.45% | [2] -8.75% | [3] 2.35% | [4] -58.7% | [5] 2.75% | [6] -1.45%

CCSC1OC(C(O)CO)C(O)C1NC(=O)C(F)(F)F (stereo unspecified)
inactive: [1] 5.65% | [2] 6.05% | [3] 1.5% | [4] 1.1% | [5] 32% | [6] 12.8%

Nc1nc(N)c2c(n1)NCN(OCOc1ccc(Cl)cc1)C2
inactive: [1] -5.05% | [2] -6% | [3] -4.7% | [4] -21.8% | [5] 7.75% | [6] 1.55%

CCCCCCCCCCCCCCCC(=O)N(CCCC)CCCC
inactive: [1] 3.55% | [2] 5.7% | [3] -4.05% | [4] 11.9% | [5] 3.4% | [6] 8.85%

Cc1cc2cc3c(C)cc(=O)oc3c(C)c2o1
inactive: [1] -35.1% | [2] -37.1% | [3] -28.4% | [4] -8.35% | [5] -10.5% | [6] -17.6%

CC(=O)c1cc2c(cc1C)C(C(C)C)CCC2(C)C (stereo unspecified)
inactive: [1] 3.75% | [2] -14.6% | [3] 6.55% | [4] -18.8% | [5] 41.7% | [6] 6.85%

CC(=O)OCC1OC2OC(C)(C)OC2C2OC(C)(C)OC12 (stereo unspecified)
inactive: [1] -13.5% | [2] 5.35% | [3] 19.2% | [4] -4.65% | [5] -7.65% | [6] -12.8%

N#C/C(c1ccccc1)=[N+](/[O-])O
inactive: [1] 2.55% | [2] -4.9% | [3] 2.5% | [4] -20.7% | [5] -17.5% | [6] 13.7%

CSC(/C=C/c1ccccc1)=Nc1ccccc1
inactive: [1] 3.2% | [2] 11.9% | [3] -0.9% | [4] -21.6% | [5] 23.6% | [6] 15%

O=S1(=O)C(c2ccccc2)C(N2CCCCC2)C1C1CC2c3ccccc3C1c1ccccc12 (stereo unspecified)
inactive: [1] 19.5% | [2] 32.6% | [3] 2.9% | [4] -28% | [5] 28.9% | [6] 30.2%

CCC(c1ccccc1)C(C(=O)O)C(=O)O (stereo unspecified)
inactive: [1] 5.95% | [2] -5.35% | [3] 0.55% | [4] -16.8% | [5] 6.35% | [6] 6.65%

— PubChem BioAssay (NCI)
